Where “and” joins values, the source holds several entries; their conditions need not be identical. Equal values may be shown once. Records with an inconclusive call do not appear. For part of these data: Entries with a potency or affinity are not part of this list. Calls of active or inactive are those of the source.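 Rule for the calls, unless noted: active = thallium flux through the channel raised or lowered by more than 3 SD from vehicle-only wells, actives on both sides; inactive = the rest.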
Experiments:
F380Y = test: modulators of BK channel variants, profiling panel, selectivity assay, cell-based, U2OS BacMam, thallium flux, beta subunits (AID 1259406); conditions: at 30 µM;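 note: initial slope of Thallos dye fluorescence rise after thallium is added; log ratio against the mean of 0.3% DMSO vehicle wells on the same plate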
F380Y/beta2Delta = test: as above; conditions: at 30 µM
[1] = target: Calcium-activated potassium channel subunit alpha-1 (Homo sapiens) + Leucine-rich repeat-containing protein 26 (Homo sapiens) (UniProt Q12791+Q2I0M4); test: as above; conditions: F380Y/Slo1WT/gamma1, at 30 µM
Sequence of Calcium-activated potassium channel subunit alpha-1 (Homo sapiens) + Leucine-rich repeat-containing protein 26 (Homo sapiens) (Q2I0M4 whole entry, looked up, one chain of several): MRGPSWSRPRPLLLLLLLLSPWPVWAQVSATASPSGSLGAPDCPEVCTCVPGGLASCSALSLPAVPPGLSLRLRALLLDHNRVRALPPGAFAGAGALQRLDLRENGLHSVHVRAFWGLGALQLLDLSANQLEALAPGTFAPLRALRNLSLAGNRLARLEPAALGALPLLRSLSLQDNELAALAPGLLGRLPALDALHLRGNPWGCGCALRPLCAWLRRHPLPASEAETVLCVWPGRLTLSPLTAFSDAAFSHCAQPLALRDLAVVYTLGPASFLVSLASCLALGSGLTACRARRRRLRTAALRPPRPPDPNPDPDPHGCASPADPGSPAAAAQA

R275C = test: as above; conditions: at 30 µM
R275C/beta1 = test: as above; conditions: at 30 µM
R275C/beta2Delta = test: as above; conditions: at 30 µM
[2] = system: Aerobactin synthetase IucA (Klebsiella pneumoniae); test: IucA aerobactin synthetase inhibitors, biochemical, Tocris library, absorbance (AID 1345561; call rule not given here;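 note: 100% = enzyme without compound and 0% = no enzyme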); conditions: purified IucA enzyme assay, absorbance (OD) read-out; stronger effect = lower value;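 tested at 8 µM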
[3] = circadian clock period modulators, cell-based, LOPAC library, luminescence reporter (AID 2774; call rule not given here;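 note: values are relative to mean of DMSO wells on each plate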); conditions: circadian reporter cells, at 7 µM, actives lie on both sides
[4] = system: Hepatitis C virus NS3 helicase; test: HCV NS3 helicase inhibitors, primary screen, biochemical, fluorescence polarization, LOPAC1280 library (AID 687035; in the data active = inhibition above about 37%); conditions: Purified HCV NS3 helicase, Cy5-dT15 ssDNA binding fluorescence polarization; stronger effect = higher value; concentration not given here
[5] = Cy5 fluorescence quenching or enhancement artefacts, artefact control for HCV NS3 helicase inhibitor project, biochemical, LOPAC1280 (AID 687037; call rule not given here); conditions: Cy5-DNA-NS3h complex fluorescence interference counterscreen
[6] = phospholipid biosynthesis inhibitors in animal cells, primary screen, cell-based, LOPAC library, screen 4 (AID 1347384; call rule not given here); conditions: phospholipid biosynthesis inhibition screen, at 10 µM
[7] = growth inhibition of DIPG glioma cells, dose response, cell-based, JHH-DIPG-1, MIPE4.0, CellTiter-Glo, qHTS (AID 1347062; cut-off not given, nearly all actives have AC50 up to about 27 µM); conditions: JHH-DIPG-1 viability, CellTiter-Glo ATP luminescence
[8] = viability loss in pontine glioma line – cell-based, SU-DIPG-XXV, MIPE5.0, CellTiter-Glo, qHTS, dose response (AID 1347065; cut-off not given, nearly all actives have AC50 up to about 26 µM;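 note: cells exposed to compound for 48 hours before ATP readout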); conditions: CellTiter-Glo ATP luminescence
[9] = polyglutamine-triggered caspase-3 activation inhibitors, cell-based (AID 1583); conditions: polyglutamine-induced caspase-3 activation, cell assay; stronger effect = higher value;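 tested at 10 µM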
[10] = suppressors of polyQ aggregation in yeast, 75Q-TubU reporter (AID 1593); conditions: Yeast 75Q polyglutamine aggregation reporter
[11] = rescue of polyQ-huntingtin neuronal dysfunction in worms, whole organism, C. elegans mechanosensory neurons, N-terminal huntingtin (AID 1599); conditions: touch response, stronger effect = higher value
[12] = inhibitors of mitochondrial cytochrome c release, biochemical, purified mitochondria (AID 1603); conditions: stronger effect = lower value;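 note: mouse liver mitochondria challenged with calcium chloride; signal normalized to the plate average as 100%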
[13] = inhibitors of polyQ protein aggregation (AID 1604); conditions: polyglutamine-induced protein aggregation inhibition assay; stronger effect = higher value; tested at 2.5 µM
[14] = enhancers of glutamate uptake in motor neurons, MN-1 cell line (AID 1612); conditions: MN-1 motor neuron cells, stronger effect = higher value;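 note: tested at 1 µM final; 0% = mean of DMSO vehicle wells on each plate; positive means more glutamate uptake than control and negative means less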
[15] = suppressors of polyglutamine aggregation in yeast, 75Q-TubH (AID 1616); conditions: S. cerevisiae 75Q-TubH polyglutamine aggregation suppression; stronger effect = higher value

NC(=O)OCCCc1ccccc1
inactive: log fold change Tl+ flux (F380Y) 0.0271 | log fold change Tl+ flux (F380Y/beta2Delta) 0.0735 | log fold change Tl+ flux [1] -0.0246 | log fold change Tl+ flux (R275C) -0.0501 | log fold change Tl+ flux (R275C/beta1) 0.00561 | log fold change Tl+ flux (R275C/beta2Delta) 0.00928

COc1cccc([C@@]2(O)CCCC[C@@H]2CN(C)C)c1
inactive: log fold change Tl+ flux (F380Y) -0.0178 | log fold change Tl+ flux (F380Y/beta2Delta) -0.0331 | log fold change Tl+ flux [1] -0.0312 | log fold change Tl+ flux (R275C) -0.0685 | log fold change Tl+ flux (R275C/beta1) -0.0302 | log fold change Tl+ flux (R275C/beta2Delta) 0.00141

COc1cc(N)c(Cl)cc1C(=O)NC1CN2CCC1CC2 (configuration not stated)
inactive: remaining activity [2] 124%

CCOC(=O)c1cncn1C(C)c1ccccc1 (configuration not stated)
inactive: log fold change Tl+ flux (F380Y) -0.00492 | log fold change Tl+ flux (F380Y/beta2Delta) 0.0219 | log fold change Tl+ flux [1] -0.00742 | log fold change Tl+ flux (R275C) -0.00746 | log fold change Tl+ flux (R275C/beta1) 0.0125 | log fold change Tl+ flux (R275C/beta2Delta) 0.0301

CC[C@]1(O)CC[C@H]2[C@@H]3CCC4=CCCC[C@@H]4[C@H]3CC[C@@]21C
active: log fold change Tl+ flux [1] 0.141 | log fold change Tl+ flux (R275C/beta1) 0.231 | log fold change Tl+ flux (R275C/beta2Delta) 0.196
inactive: log fold change Tl+ flux (F380Y) 0.0652 | log fold change Tl+ flux (F380Y/beta2Delta) -0.0162 | log fold change Tl+ flux (R275C) 0.0162

c1ccc2c(c1)OCC(C1=NCCN1)O2 (configuration not stated)
inactive: period change [3] 0.1 h | inhibition [4] -7% | fluorescence ratio (interference) [5] 0.9 | remaining activity [2] 99.1% | outcome [6]

CCN(CC)CCOC(=O)C(O)(c1ccccc1)c1ccccc1
inactive: log fold change Tl+ flux (F380Y) 0.0198 | log fold change Tl+ flux (F380Y/beta2Delta) 0.0439 | log fold change Tl+ flux [1] -0.0223 | log fold change Tl+ flux (R275C) -0.0214 | log fold change Tl+ flux (R275C/beta1) -0.0156 | log fold change Tl+ flux (R275C/beta2Delta) 0.0436

C=C1C[C@@H]2[C@H](CC[C@]3(C)C(=O)CC[C@@H]23)[C@@]2(C)C=CC(=O)C=C12
inactive: outcome [7] | outcome [8] | log fold change Tl+ flux (F380Y) -0.00852 | log fold change Tl+ flux (F380Y/beta2Delta) 0.0277 | log fold change Tl+ flux [1] 0.0186 | log fold change Tl+ flux (R275C) -0.00349 | log fold change Tl+ flux (R275C/beta1) 0.0308 | log fold change Tl+ flux (R275C/beta2Delta) 0.00258

c1ccc2c(c1)Nc1ccccc1S2
inactive: log fold change Tl+ flux (F380Y) -0.0351 | log fold change Tl+ flux (F380Y/beta2Delta) 0.033 | log fold change Tl+ flux [1] -0.0274 | log fold change Tl+ flux (R275C) -0.041 | log fold change Tl+ flux (R275C/beta1) 0.0203 | log fold change Tl+ flux (R275C/beta2Delta) -0.0792

NC1=NC(=O)C(c2ccccc2)O1 (configuration not stated)
inactive: log fold change Tl+ flux (F380Y) -0.012 | log fold change Tl+ flux (F380Y/beta2Delta) -0.0196 | log fold change Tl+ flux [1] -0.0447 | log fold change Tl+ flux (R275C) 0.00173 | log fold change Tl+ flux (R275C/beta1) 0.00542 | log fold change Tl+ flux (R275C/beta2Delta) -0.00885

CN1C(=O)CN=C(c2ccccc2)c2cc([N+](=O)[O-])ccc21
inactive: log fold change Tl+ flux (F380Y) 0.0275 | log fold change Tl+ flux (F380Y/beta2Delta) 0.0676 | log fold change Tl+ flux [1] -0.000886 | log fold change Tl+ flux (R275C) -0.00261 | log fold change Tl+ flux (R275C/beta1) -0.0104 | log fold change Tl+ flux (R275C/beta2Delta) 0.0315

O=C(O)C(Cl)Cl
inactive: remaining activity [2] 99.4% | log fold change Tl+ flux (F380Y) -0.0365 | log fold change Tl+ flux (F380Y/beta2Delta) -0.00825 | log fold change Tl+ flux [1] -0.0139 | log fold change Tl+ flux (R275C) -0.098 | log fold change Tl+ flux (R275C/beta1) 0.0188 | log fold change Tl+ flux (R275C/beta2Delta) -0.00393

COc1ccc(C(=O)N2CCCC2=O)cc1
1.16: aggregation suppression score [15]
5.51%: glutamate uptake change [14]
2.57: rescue above control [11]
0.98: cytochrome c release ratio [12]
60.5%: inhibition of aggregation [13]
0.89: score [10]
15.7%: inhibition [9]
inactive: period change [3] -0.01 h | inhibition [4] -3% | fluorescence ratio (interference) [5] 0.9 | remaining activity [2] 97.7% | outcome [7] | outcome [8] | outcome [6]

CN[C@@H]1C[C@@H](c2ccc(Cl)c(Cl)c2)c2ccccc21
active: log fold change Tl+ flux (F380Y/beta2Delta) 0.44 | log fold change Tl+ flux (R275C) -0.12 | log fold change Tl+ flux (R275C/beta1) 0.445 | log fold change Tl+ flux (R275C/beta2Delta) 0.134
inactive: period change [3] 0.04 h | inhibition [4] -2% | fluorescence ratio (interference) [5] 0.9 | remaining activity [2] 118% | outcome [6] | log fold change Tl+ flux (F380Y) 0.0202 | log fold change Tl+ flux [1] 0.0738

NN=C(N)N
inactive: period change [3] -0.015 hour and -0.1 hour | inhibition [4] -1% and -5% | fluorescence ratio (interference) [5] 1 and 0.9 | remaining activity [2] 98% | outcome [8] | outcome [6]

CC[C@@H](CO)NC(=O)[C@@H]1C=C2c3cccc4c3c(cn4C)C[C@H]2N(C)C1
inactive: period change [3] 0.11 h | fluorescence ratio (interference) [5] 1 | remaining activity [2] 121% | outcome [6]

CN[C@@H](C)[C@H](O)c1ccccc1
inactive: period change [3] -0.07 h

CC(C)c1cccc(C(C)C)c1O
inactive: period change [3] 0.005 h | inhibition [4] -1% | fluorescence ratio (interference) [5] 1 | outcome [7] | outcome [8] | outcome [6] | log fold change Tl+ flux (F380Y) -0.0182 | log fold change Tl+ flux (F380Y/beta2Delta) -0.0275 | log fold change Tl+ flux [1] -0.0487 | log fold change Tl+ flux (R275C) -0.0316 | log fold change Tl+ flux (R275C/beta1) -0.0537 | log fold change Tl+ flux (R275C/beta2Delta) -0.0157
